Data as given in PubChem BioAssay (NCATS).
Records with an inconclusive call do not appear. Where a call stands in place of a potency, no number is given. The source made the active and inactive calls. Calls come from the whole dose curve; as a rule, active = well fitted curve in the direction sought with a large enough effect; inconclusive = small, poorly fitted or top-dose-only effect, or another doubt; inactive = no such curve, though single readings can be large; an effect the other way counts as inactive or inconclusive.

Key:
[1] = molecular target: Voltage-gated inwardly rectifying potassium channel KCNH2 (Homo sapiens) (UniProt Q12809); assay: qHTS Assay for Small Molecule Inhibitors of the Human hERG Channel Activity (AID 588834);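 note: top concentration of the series differs between compounds; lower thallium flux fluorescence means stronger hERG block; nearly all actives have a fitted effect of over 50% in size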
In short: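 U2OS cells BacMam-transduced with hERG, 2000 cells/well, compound ~10 min at 37 °C before stimulation buffer. FluxOR thallium flux fluorescence read kinetically on FDSS; decrease indicates block; AC50 from Hill fits.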

[2] = test system: Zika virus NS2B-NS3 protease (unlinked); assay: Optimization of GU AMC qHTS for Zika virus inhibitors: Unlinked NS2B-NS3 protease assay (AID 1347151); note: series mostly up to about 52 µM; nearly all actives have a fitted effect of over 80% in size
In short: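 Noncovalent NS2B hydrophilic domain–NS3 protease complex (25 nM final) in 10 mM Tris-HCl pH 8.0, 0.01% Tween 20; AMC substrate, room temperature 15 min (~20% conversion); fluorescence change normalized, 4-parameter Hill fit.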

Chain of Voltage-gated inwardly rectifying potassium channel KCNH2 (Homo sapiens) (Q12809 whole entry, looked up): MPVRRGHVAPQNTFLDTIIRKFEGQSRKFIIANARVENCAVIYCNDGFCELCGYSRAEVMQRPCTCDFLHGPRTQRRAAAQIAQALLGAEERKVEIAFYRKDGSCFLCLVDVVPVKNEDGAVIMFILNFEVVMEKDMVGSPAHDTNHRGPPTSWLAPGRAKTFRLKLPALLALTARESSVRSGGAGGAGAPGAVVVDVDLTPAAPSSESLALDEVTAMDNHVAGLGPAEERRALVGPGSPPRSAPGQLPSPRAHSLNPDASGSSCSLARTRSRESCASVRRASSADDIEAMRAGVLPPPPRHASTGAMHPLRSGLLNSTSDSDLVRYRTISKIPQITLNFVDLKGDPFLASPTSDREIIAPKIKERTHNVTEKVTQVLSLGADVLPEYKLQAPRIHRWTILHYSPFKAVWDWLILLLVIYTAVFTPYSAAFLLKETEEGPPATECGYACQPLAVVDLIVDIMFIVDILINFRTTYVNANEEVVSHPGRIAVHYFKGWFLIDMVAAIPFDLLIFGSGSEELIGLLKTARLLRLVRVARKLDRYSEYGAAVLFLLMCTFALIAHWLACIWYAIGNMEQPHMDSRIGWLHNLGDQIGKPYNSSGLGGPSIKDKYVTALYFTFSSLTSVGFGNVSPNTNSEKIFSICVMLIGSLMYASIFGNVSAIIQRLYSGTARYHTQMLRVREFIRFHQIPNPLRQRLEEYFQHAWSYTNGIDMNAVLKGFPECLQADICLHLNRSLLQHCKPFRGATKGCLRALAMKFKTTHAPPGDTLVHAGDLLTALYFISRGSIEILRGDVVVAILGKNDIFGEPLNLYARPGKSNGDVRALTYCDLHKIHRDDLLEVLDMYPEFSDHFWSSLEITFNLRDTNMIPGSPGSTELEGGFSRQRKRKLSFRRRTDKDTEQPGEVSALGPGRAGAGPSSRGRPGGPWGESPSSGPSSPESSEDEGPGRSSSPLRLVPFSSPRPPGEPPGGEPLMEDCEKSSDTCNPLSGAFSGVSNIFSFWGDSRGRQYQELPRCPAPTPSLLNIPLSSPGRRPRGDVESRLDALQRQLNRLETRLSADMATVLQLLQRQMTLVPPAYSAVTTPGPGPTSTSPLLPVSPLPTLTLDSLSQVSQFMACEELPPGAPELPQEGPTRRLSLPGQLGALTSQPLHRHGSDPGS

**Q.** What does the source list for `CC[C@H](C)[C@H]1O[C@]2(CC[C@@H]1C)C[C@@H]1C[C@@H](C/C=C(\C)[C@@H](O[C@H]3C[C@H](OC)[C@@H](O[C@H]4C[C@H](OC)[C@@H](O)[C@H](C)O4)[C@H](C)O3)[C@@H](C)/C=C/C=C3\CO[C@@H]4[C@H](O)C(C)=C[C@@H](C(=O)O1)[C@]34O)O2`?
**A.** Potency [1]: inactive; Potency [2]: inactive
